Results on 34 compounds are retold here after ChEMBL document CHEMBL1157539, “Thousands of chemical starting points for antimalarial lead identification” (Nature, 2010).

What is called Inhibition is the relative decrease from the control value, in per cent. Read a high Inhibition as a strong effect.

What all share (type): functional
Assay [1] deals with Plasmodium falciparum. The experiment in a line: GSK_TCMDC: Inhibition of Plasmodium falciparum 3D7 in whole red blood cells, using parasite LDH activity as an index of growth. Test compounds present at 2uM.
In assay [2] the test system is Plasmodium falciparum. The experiment in a line: GSK_TCMDC: Inhibition of Plasmodium falciparum Dd2 in whole red blood cells, using parasite LDH activity as an index of growth. Test compounds present at 2uM.
A further assay relates to HepG2. The experiment in a line: GSK_TCMDC: Percent inhibition of human HepG2 cell line. Test compounds present at 10uM.

Turning to `CCN(CC(C)O)C(=O)c1ccc(-c2ccc(-c3nc4cccc(C)c4[nH]3)cc2)cc1` (configuration not stated), the Inhibition in the assay on Plasmodium falciparum [1] amounted to 94%; in the assay with Plasmodium falciparum [2], 13%; with HepG2 it was 18%.
On the same counts, the results for `COc1cccc(C2(c3cccc(OC)c3)N=C(N)N(CCCc3ccccc3)C2=O)c1.O=CO` are 98%, 93% and 3%.
For `CCN(CC)CCCNc1nccc(N2CCc3ncnc(Nc4ccc(OCc5cccc(F)c5)c(Cl)c4)c3C2)n1` the same measures were 100%, 95% and 100%.
On the same counts, the results for `CCCC1N=C(N)N=C(N)N1c1ccccc1.Cl` (configuration not stated) are 93%, 0% and 0%.
On to `CCOC(=O)c1ccc2[nH]c(-c3ccc(C(=O)NC4CCN(Cc5ccccc5)CC4)s3)nc2c1`, for which the values for the Inhibition with Plasmodium falciparum [1], in the assay with Plasmodium falciparum [2] and with HepG2 were 100%, 95% and 32%, respectively.
For `Cl.O=C(Nc1ccc(Cl)c(Cl)c1)Nc1ccc2nccc(N3CCNCC3)c2c1` the same measures were 99%, 62% and 18%.
For `O=C(c1cccc(-c2ccc(-c3nc4cc(C(F)(F)F)ccc4[nH]3)cc2)c1)N1CCCCC1CN1CCC(O)C1` (configuration not stated) the same measures were 92%, 100% and 19%.
For `CC(=O)Nc1ncc(C(=O)Nc2cccc(-c3ccc(-c4nc5cc(F)ccc5[nH]4)cc3)c2)s1` the same measures were 94%, 78% and 18%.
`CS(=O)(=O)c1ccc(CNCc2cccc(-c3cccc(-c4nc5cc(C(F)(F)F)ccc5[nH]4)c3)c2)cc1.O=C(O)C(F)(F)F`: the results for the Inhibition in the assay on Plasmodium falciparum [1], in the assay on Plasmodium falciparum [2] and in the assay on HepG2 were 100%, 96% and 5%, respectively.
For `CCOc1ccc2nc(N(CCCn3ccnc3)C(=O)C=Cc3cccs3)sc2c1.Cl` the same measures were 97%, 97% and 0%.
On the same counts, the results for `CCC(C)NS(=O)(=O)c1ccc2nc(Nc3ccc(C)cc3)n(C3CCCCC3)c2c1` (configuration not stated) are 97%, 97% and 0%.
For `CCc1sc(-c2ccc(C(C)(C)C)cc2)nc1C(=O)NCCCN1CCCC1=O` the same measures were 84%, 69% and 0%.
`Brc1ccc(Nc2nc(NCC3CCCO3)c3ccccc3n2)cc1` (configuration not stated): the Inhibition with Plasmodium falciparum [1] turned out to be 100%; in the assay on Plasmodium falciparum [2] it was 99%; in the assay with HepG2, 13%.
For `CC(C)c1ccc(NS(=O)(=O)c2cccc(C(=O)NC3CCN(CC4CCCCC4)CC3)c2)cc1.O=C(O)C(F)(F)F` the same measures were 93%, 69% and 71%.
Regarding `COc1ccc(NC(=O)c2cc(-c3ccc(NC(C)=O)cc3)cnc2N)cc1`, the figures for the Inhibition in the assay with Plasmodium falciparum [1], in the assay with Plasmodium falciparum [2] and in the assay on HepG2 were 98%, 5% and 10%, respectively.
On the same counts, the results for `CCN(CCCN1CCCCC1)c1cc(C)nc(Nc2cc(F)cc(F)c2)n1.O=C(O)C(F)(F)F` are 100%, 64% and 15%.
In the case of `CN(Cc1cc(C(F)(F)F)cc(C(F)(F)F)c1)C(=O)C1CNCC1c1ccc(F)cc1.Cl` (configuration not stated), the Inhibition in the assay with Plasmodium falciparum [1] is 92%; with Plasmodium falciparum [2], 4%; in the assay with HepG2 it was 1%.
On the same counts, the results for `O=C(Nc1cccc(CN2CCCN(Cc3cccc(O)c3)CC2)c1)c1ccc(-c2ccccc2)cc1.O=C(O)C(F)(F)F` are 100%, 66% and 28%.
Regarding `CC(=O)Nc1ccc(NC(=O)c2cc(-c3cc(Cl)ccc3O)n[nH]2)cc1`, the results for the Inhibition with Plasmodium falciparum [1], in the assay on Plasmodium falciparum [2] and with HepG2 were 100%, 100% and 1%, respectively.
On to `O=C(NCCCN1CCCC1=O)c1cnc(N2CCC(Oc3ccccc3)CC2)c(Cl)c1`, for which the Inhibition in the assay on Plasmodium falciparum [1] is 97%; with Plasmodium falciparum [2], 93%; in the assay with HepG2 it was 7%.
On the same counts, the results for `COc1ccc(CN(C)CCCc2ccc(NC(=O)c3cccc4c(=O)c5cccc(F)c5[nH]c34)cc2)cc1OC` are 100%, 94% and 100%.
On to `FC(F)(F)c1ccc2[nH]c(-c3ccc(-c4ccc(CNCCc5ccncc5)cc4)cc3)nc2c1.O=C(O)C(F)(F)F`, for which the Inhibition in the assay on Plasmodium falciparum [1] is reported as 100%; in the assay on Plasmodium falciparum [2], 100%; in the assay with HepG2, 26%.
For the compound `O=C(NC1CCCCC1)N(CCCn1ccnc1)Cc1csc(-c2ccc(CNCc3ccccc3)cc2)n1.O=C(O)C(F)(F)F`, the Inhibition came out at 97% in the assay on Plasmodium falciparum [1], 48% in the assay on Plasmodium falciparum [2] and 5% in the assay with HepG2.
For `COc1ccc(CCNC(=O)c2cc(C)ccc2O)cc1-c1ccc(C(C)(C)C)cc1` the same measures were 97%, 94% and 1%.
Consider `Cl.O=C1c2ccccc2CN1CCCN1CCC(Oc2ccc(F)cc2)CC1`, for which the Inhibition is 97% in the assay on Plasmodium falciparum [1], 1% with Plasmodium falciparum [2] and 14% with HepG2.
On the same counts, the results for `Cc1nc(C)c(-c2ccc(S(=O)(=O)c3ccc(Cl)cc3)cc2)c(O)c1Cl` are 98%, 96% and 0%.
`Fc1ccc2[nH]c(-c3cccc(-c4cccc(CNCc5cnn(-c6ccccc6)n5)c4)c3)nc2c1.O=C(O)C(F)(F)F`: the Inhibition came out at 91% with Plasmodium falciparum [1], 57% in the assay with Plasmodium falciparum [2] and 18% in the assay with HepG2.
For `O=C(/C=C/c1c(Cl)cccc1Cl)NC1CCC(CN2CCC(c3c[nH]c4ccncc34)CC2)CC1` (configuration not stated) the same measures were 99%, 100% and 78%.
In the case of `COC(=O)c1cccc(NC(=O)NC2CCN(c3ccnc(Nc4ccc(F)cc4)n3)C2)c1` (configuration not stated), the values for the Inhibition in the assay with Plasmodium falciparum [1], with Plasmodium falciparum [2] and in the assay with HepG2 were 100%, 83% and 5%, respectively.
On the same counts, the results for `CC(CNc1nc(NCC(c2ccccc2)c2ccccc2)c2nc[nH]c2n1)c1ccccc1` (configuration not stated) are 93%, 24% and 5%.
On the same counts, the results for `CCOc1c(CNCCCNc2cc(O)c3ccccc3n2)cc(I)cc1OC` are 91%, 6% and 0%.
On to `COc1ccc2nccc([C@@H](O)CN3CCC(NC(=O)C(c4cc5ccccc5s4)N4CC(C)OC(C)C4)CC3)c2c1` (some centres not stated), for which the Inhibition turned out to be 93% in the assay on Plasmodium falciparum [1], 44% in the assay on Plasmodium falciparum [2] and 12% in the assay with HepG2.
On the same counts, the results for `COC(=O)c1cccc(NC(=O)NC2CCN(c3ccnc(Nc4ccc(OC)cc4)n3)C2)c1` (configuration not stated) are 99%, 65% and 1%.
For `O=C1NC(c2ccccc2)C2(CCN(CC(O)COc3cccc4ncccc34)CC2)O1` (configuration not stated) the same measures were 92%, 95% and 5%.
